# KLK7 zymogen act: proKLK7 zymogen activators, primary screen, biochemical, fluorescence intensity. activation, % at 7 µM. Kallikrein-7 (Homo sapiens), P49862. 370,000 compounds, 0.9% hits. purified proKLK7, EDANS-DABCYL substrate fluorescence; 100% is mature enzyme control, 0% vehicle. AID 652039, 2013;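 active = activation above the mean of all tested compounds plus 3 SD, computed per campaign excluding outliers beyond control limits, cut at about 13% in these data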
# ADAM17 inh: ADAM17 inhibitors, primary screen, biochemical, QFRET | recombinant ADAM17, EDANS/DABCYL FRET peptide cleavage | inhibition, % at 6.95 µM | 370,000 compounds, 0.83% hits | AID 720648, 2013;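 active = inhibition above the mean of compounds lying between control limits plus 3 SD, set per campaign, cut at about 8.5% in these data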;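 note: 0% = DMSO-only wells as the low control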
# Target sequence (P78536 215-824 limits assumed): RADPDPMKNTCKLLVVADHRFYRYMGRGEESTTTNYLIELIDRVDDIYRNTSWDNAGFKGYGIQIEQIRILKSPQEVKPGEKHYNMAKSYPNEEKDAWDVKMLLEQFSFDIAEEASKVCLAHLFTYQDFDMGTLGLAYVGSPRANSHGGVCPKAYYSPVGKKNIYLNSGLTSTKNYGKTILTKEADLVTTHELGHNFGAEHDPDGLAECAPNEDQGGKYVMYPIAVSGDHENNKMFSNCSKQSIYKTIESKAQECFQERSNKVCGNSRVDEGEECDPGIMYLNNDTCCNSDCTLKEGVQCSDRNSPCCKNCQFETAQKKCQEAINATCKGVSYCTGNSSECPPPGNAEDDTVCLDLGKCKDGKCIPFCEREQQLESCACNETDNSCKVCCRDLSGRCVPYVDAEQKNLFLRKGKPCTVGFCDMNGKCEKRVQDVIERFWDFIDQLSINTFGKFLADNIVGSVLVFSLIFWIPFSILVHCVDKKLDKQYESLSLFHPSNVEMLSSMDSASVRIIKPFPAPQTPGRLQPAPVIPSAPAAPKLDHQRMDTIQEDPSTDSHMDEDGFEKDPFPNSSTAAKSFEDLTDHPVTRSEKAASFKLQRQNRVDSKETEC
# PLCb3 inh: human PLC-beta3 inhibitors, primary screen, biochemical, fluorescence | inhibition, % at 12.2 µM | 370,000 compounds, 0.18% hits | 1-phosphatidylinositol 4,5-bisphosphate phosphodiesterase beta-3 (Homo sapiens), Q01970 | Purified PLC-beta3, fluorogenic substrate | AID 720704, 2013; in the data active = inhibition above about 11%;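 note: 0% = median of compound wells on plate and 100% = full blocker control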
# ADAM10 inh: human ADAM10 inhibitors, primary screen, biochemical, QFRET, HTS; Disintegrin and metalloproteinase domain-containing protein 10 (Homo sapiens), O14672; inhibition, % at 7 µM; AID 720582, 2013; 370,000 compounds, 0.62% hits; recombinant ADAM10, EDANS/DABCYL FRET peptide cleavage, 3 h;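 active = inhibition above a per-campaign cutoff equal to the mean of compounds falling between control-based bounds plus 3 SD, cut at about 20% in these data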;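 note: 0% = DMSO wells while the 100% control is not disclosed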
# PLCg1 inh: PLC-gamma1 enzyme inhibitors, primary screen, biochemical, fluorescence, purified enzyme; 370,000 compounds, 0.84% hits; inhibition, % at 12.2 µM; fluorogenic substrate; AID 720700, 2013; 1-phosphatidylinositol 4,5-bisphosphate phosphodiesterase gamma-1 (Homo sapiens), P19174; in the data active = inhibition above about 9.5%
# ADAM10 confirm: human ADAM10 inhibitors, confirmation, biochemical, QFRET, triplicate. shares compounds with ADAM10 inh. inhibition, % at 6.95 µM. AID 743208, 2013. ADAM10 QFRET peptide cleavage, EDANS fluorescence. 2,100 compounds, 1% hits;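 active = inhibition above about 20% chosen separately for each screening run, limit read from the data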;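 note: 0% = DMSO wells and 100% = marimastat wells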
# ADAM17 counter: ADAM17 inhibitors, counter-screen for ADAM10 exosite inhibitor project, biochemical, QFRET, high throughput | inhibition, % at 6.95 µM | 2,100 compounds, 0.5% hits | shares compounds with ADAM10 inh | ADAM17 QFRET peptide cleavage, EDANS fluorescence | AID 743214, 2013;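 active = mean triplicate inhibition above the solvent-only control wells' mean plus 3 SD, cut at about 12% in these data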;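 note: 0% = DMSO wells and 100% = marimastat wells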
# ADAM10 ctr: ADAM10 inhibitors, counter-screen for ADAM17 exosite inhibitor project, biochemical, FRET, human ADAM10 | shares compounds with ADAM17 inh | recombinant ADAM10, EDANS/DABCYL FRET peptide cleavage, 3 h | inhibition, % at 6.95 µM | 2,900 compounds, 47% hits | AID 743256, 2014;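 active = mean inhibition over the triplicate runs exceeds the activity threshold set in the earlier primary screen, cut at about 20% in these data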;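 note: 0% = DMSO wells and 100% = marimastat wells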
# ADAM17 confirm: ADAM17 inhibitors, hit retest, confirmation, biochemical, QFRET peptide cleavage | inhibition, % at 6.95 µM | 2,900 compounds, 65% hits | recombinant ADAM17, EDANS/DABCYL QFRET peptide cleavage | AID 743257, 2014 | shares compounds with ADAM17 inh;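 active = mean inhibition across replicates above the hit cutoff set in the primary screen, cut at about 8.5% in these data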;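 note: 0% = DMSO wells and 100% = marimastat wells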
# The depositor's hits bear a star; · = no result shown; ! = not confirmed by another sample. A selection: hits, their analogues and other compounds. The true share with any hit is near 2.9%.
SMILES,KLK7 zymogen act,ADAM17 inh,PLCb3 inh,ADAM10 inh,PLCg1 inh,ADAM10 confirm,ADAM17 counter,ADAM10 ctr,ADAM17 confirm
C=CCNC(=S)NNC(=O)c1csc(CC)c1,0,3,6,-4,3,·,·,·,·
Cc1ccccc1NC1=C/C(=N\S(=O)(=O)c2cccs2)c2ccccc2C1=O,-1,1,4,-9,4,·,·,·,·
Cc1ccc(NC(=O)COC(=O)/C(=C/c2cccs2)c2cccs2)cc1S(=O)(=O)N(C)C,0,15*,2,24*,5,7,3,12,13*
CC1(C(=O)N2CC3(CC(c4cccc(NC(=O)COc5ccc(Cl)cc5)c4)=NO3)C[C@@H]2C(N)=O)CC1 (stereo not given in full),1,-2,2,4,0,·,·,·,·
CC(C)(C)c1ccc(-c2nnc(SCC(=O)Nc3cccc4ccccc34)n2Cc2ccco2)cc1,0,9.2*,2,20*,5,6,2,36*,17*
C=CCn1c2ccccc2c2nnc(SCN3C(=O)c4ccccc4C3=O)nc21,1,-5,-5,4,-2,·,·,·,·
O=C(Oc1cccc(/C=N/Nc2nc(Nc3ccccc3)nc(N3CCOCC3)n2)c1)c1ccco1,0,8.8*,4,22*,3,8,3,41*,23*
CCc1c(-c2ccccc2F)ncn1Cc1cccc(-c2ccccc2)c1,1,8,-3,9,-3,·,·,·,·
Cc1ccc(S(=O)(=O)N2CN(Cc3ccco3)c3nc4ccccc4nc32)cc1C,-1,-14,-16,-35,-17,·,·,·,·
O=C(COC(=O)c1ccc(Cl)c(S(=O)(=O)N2CCCCCC2)c1)Nc1ccccc1,0,10*,1,20*,3,12,3,49*,27*
CCc1ccc(N2CC(C(=O)Nc3ccc4c(c3)OCCO4)CC2=O)cc1 (stereo not given),0,0,-7,4,-2,·,·,·,·
CCOC(=O)Nc1ccc2c(c1)N(C(=O)OCCN(C)C)c1ccccc1CC2,0,-11,-30,51*!,-26,2,0,·,·
O=C(Nc1cc(Oc2ccccc2)cc([N+](=O)[O-])c1)C12CC3CC(C1)CC(n1cnc(Cl)n1)(C3)C2,0,9.7*,9,22*,6,8,3,28*,11*
O=C1N/C(=N/S(=O)(=O)Cc2ccccc2)S/C1=C/c1ccc2c(c1)OCO2,2,-6,-26,0,-17,·,·,·,·
CC(=O)c1ccc(OCCCC(=O)Nc2ccc(C)c(S(=O)(=O)N3CCCCC3)c2)cc1,0,-4,-4,-9,-2,·,·,·,·
C[C@]12c3[nH]c4cc(-c5ccco5)ccc4c3CCN1C(=O)[C@@H](CC(=O)NCCC1=CCCCC1)C[C@@H]2C(=O)N1CCCCC1,-2,-40,-253,-155,-166,·,·,·,·
Cc1cc(=O)oc2cc(OCC(=O)NC3CC(C)(C)NC(C)(C)C3)ccc12,0,-18,-14,-56,-4,·,·,·,·
C#CCN(C[C@H]1[C@H](OC(=O)NCc2ccccc2F)[C@H](OC(=O)NCc2ccccc2F)C[C@H]2C(=O)N(c3ccccc3)C(=O)[C@@H]12)S(=O)(=O)c1ccc(C)cc1,0,9.0*,0,29*,3,7,2,9,5
CNc1nc(NCc2ccccc2)c2sccc2n1,0,-9,-2,-34,5,·,·,·,·
Cc1cccc(COC[C@H](Cc2ccccc2)N2CCN(C(=O)c3ccc(Cl)c(Cl)c3)CCC2=O)c1,1,3,1,9,0,·,·,·,·
O=C(NCCNC(=O)c1cc(OCC(F)(F)F)ccc1OCC(F)(F)F)Nc1cccc(C(F)(F)F)c1,0,12*,-1,37*,2,1,0,24*,14*
COc1ccc(NC(=O)CCOc2cc(C)ccc2C)cc1S(=O)(=O)N1CCCCC1,0,12*,5,24*,7,2,1,9,9.2*
NC(=O)[C@H]1CC2(CC(c3cccc(NC(=O)COc4ccc(Cl)cc4)c3)=NO2)CN1C(=O)c1ccc(Cl)cc1 (stereo not given in full),1,14*,2,36*,9,4,1,37*,22*
COc1ccc(S(=O)(=O)N2CCC(c3cc(-c4cccc5ccccc45)n[nH]3)CC2)cc1,1,11*,0,25*,1,18,5,6,9.1*
COc1ccc(N=Nc2nc(-c3ccccc3)c(-c3ccccc3)[nH]2)cc1,0,9.2*,3,24*,0,9,3,32*,15*
Cc1cccc(O)c1C,-1,-1,-1,-13,5,·,·,·,·
COCCNC(=S)Nc1ccc(N2CCCCC2)cc1,0,-1,-8,0,2,·,·,·,·
Cc1nn(Cc2noc(C(=O)NCCCn3ccnc3)n2)c(C)c1Br,-1,4,-1,0,0,·,·,·,·
CCOc1cc(/C=C/c2ccc3cccc([N+](=O)[O-])c3n2)cc(Cl)c1O,-1,15*,9,25*,8,0,1,11,5
OCCNc1nc(Nc2ccccc2OC(F)(F)F)nc(N2CCCC2)n1,1,-4,-1,1,2,·,·,·,·

# Compound activity (PubChem)
